Compound activity as filed in PubChem.
Compounds with a hit are over-represented: about 6.6% of the library has one in this group of screens.
KB-3-1 tox – KB-3-1 parental cell cytotoxicity; KB-3-1 viability, CellTiter-Glo ATP luminescence, 72 h; Potency, µM (doses to about 46.1 µM), hits mostly cytotoxic; actives 1.4% (n = 400,000); AID 1347075; further: on the % scale 0 is the no-effect control and ±100 the full control effect; nearly all actives have a fitted effect of over 60% in size
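Parental KB-3-1 adenocarcinoma cells in phenol-red-free DMEM with 10% FBS were pin-treated with compounds at several concentrations, incubated 72 h at 37 °C, and viability read by CellTiter-Glo luminescence; concentration-effect curves were fitted after normalization.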
HT1080-NT tox – kills 2HG-producing HT-1080-NT fibrosarcoma cells; HT-1080-NT fibrosarcoma viability, CellTiter-Glo ATP luminescence, 48 h; actives 1.6% (n = 360,000); AID 686970; Potency, µM (doses to about 46.1 µM), for inactives: at the highest dose activity, negative = less viability, actives largely listed as cytotoxic;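 further: NT is the 2HG producing partner of a matched IDH1 knockdown line; 0% = DMSO-treated cells and -100% = media-only wells without cells; nearly all actives have a fitted effect of over 55% in size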
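Compounds were tested in concentration-response format on HT-1080-NT cells for 48 hours at 37 degrees C. Cell viability came from CellTiter-Glo luminescence; curves were classified by r2, response magnitude and activity.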
HT1080 IDH1KD tx – HT-1080 IDH1 knockdown cell toxicity (counter line); Potency, µM (highest dose often 46.1 µM), for inactives: top-dose activity, negative = toxicity, usual class: cytotoxic; HT-1080 IDH1 knockdown viability, ATP luminescence, 48 h; AID 686971; actives 2% (n = 360,000);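 further: 0% = DMSO wells and -100% = cell-free medium wells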
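Using the IDH1-knockdown HT-1080 line run in the same batch and compound series as the NT line, viability after 48 h at 37 °C was determined by CellTiter-Glo luminescence and expressed as % activity.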
HepG2 viability – counter-screen for TGF-b inhibitors: cytotoxicity in HepG2 cells; HepG2 CAGA-GFP viability, ATP luminescence, 18 h; Potency, µM (series often up to 46.1 µM), inactives show at the top dose activity change, negative = cytotoxicity, actives largely listed as cytotoxic; actives 0.76% (n = 410,000)
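HepG2 CAGA-GFP cells (1000/well, DMEM with 1% FBS) received compound, then TGF-beta at 500 pg/mL final, and were incubated 18 hours at 37 degrees C. Viability was read by CellTiter-Glo luminescence. Media-only wells were set as complete cell-killing and DMSO as no toxicity.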
KB-V1 cytotox – KB-V1 MDR subline cytotoxicity; KB-V1 MDR cells viability, CellTiter-Glo, 72 h; Potency, µM (highest dose often 46.1 µM), actives largely listed as cytotoxic; actives 3.4% (n = 400,000); AID 1347076; further: on the % scale 0 is the no-effect control and ±100 the full control effect; nearly all actives have a fitted effect of over 60% in size
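Luminescent ATP read-out (CellTiter-Glo, 10 min) measures survival of drug-selected KB-V1 MDR cells after 72 h, 37 degrees C compound exposure. Medium: phenol-red-free DMEM, 10% FBS. Values from fitted concentration-response curves.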
TGFb inhibitor – inhibitors of TGF-b signaling | HepG2 CAGA-GFP TGF-b/SMAD3 reporter, GFP fluorescence, 18 h; TGF-beta stimulated, 500 pg/mL final | Potency, µM (titrated, usually from 46.1 µM), for inactives: at the highest dose activity, negative = inhibition, hits mostly inhibitors | AID 588855 | actives 1.2% (n = 410,000); further: on the % scale 0 is the no-effect control and ±100 the full control effect; nearly all actives have a fitted effect of over 65% in size
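TGF-beta reporter screen: HEPG2 CAGA-GFP, 1% FBS, 500 pg/mL TGF-beta final, 18 h; per-cell GFP summed per well; curves fitted and categorized by class.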
* = called active by the depositor; i = inactive; ? = inconclusive; · = no result given; ! = not active in a repeat. The call rests on the fitted dose curve; in most records, active means well fitted curve in the direction sought with a large enough effect; inconclusive means small, poorly fitted or top-dose-only effect, or another doubt; inactive means no such curve, though single readings can be large; an effect the other way counts as inactive or inconclusive. Potency means the concentration at half of the fitted maximal effect.

SMILES	KB-3-1 tox	HT1080-NT tox	HT1080 IDH1KD tx	HepG2 viability	KB-V1 cytotox	TGFb inhibitor
O=C(c1ccco1)N1CCN(c2ncnc3scc(-c4ccccc4)c23)CC1	i	7.31µM*	10.3µM*	-27.6%	i	0.0%
CCC1(CC)C(=O)C2=C3C1[C@H](C(=O)OC)CC(C(=O)OC)C[C@H]3[C@H]1C(=O)N(C)C(=O)[C@H]1[C@H]2C (stereo partly drawn)	·	·	·	-44.6%	·	-7.3%
CCn1c(C(=O)N2CCCC(C(=O)N3CCN(c4ccccc4)CC3)C2)cc2sccc21 (stereo not drawn)	i	·	·	-25.0%	i	45.8%
C(=N\Nc1nc(Nc2ccccc2)nc(Nc2ccccc2)n1)/c1cccnc1	?	-28.2%	-23.6%	-42.1%	i	-6.3%
COc1ccc(-c2oc(NC(=O)CCl)c(C#N)c2-c2ccc(OC)cc2)cc1	?	?	?	12.6µM*	?	-18.5%
Cc1nc2ccccc2c(=O)n1/N=C/c1ccc(O)cc1O	i	-20.9%	?	-21.7%	i	3.6%
c1ccc2c(c1)oc1c(NCCN3CCOCC3)ncnc12	i	-10.4%	2.0%	-2.1%	23.1µM*	0.5%
COc1ccccc1NC(=O)Cc1csc(NC(=S)Nc2ccccc2)n1	?	3.55µM*	3.16µM*	-37.3%	9.2µM*	14.1µM*
COc1cc(/C=N/NC(=O)c2ccncc2)ccc1OC(=O)c1cccc(Br)c1	i	9.3%	6.3%	-12.4%	i	-1.6%
O=C(Nc1ccc2c(c1)OCO2)c1cnn2c(C(F)(F)F)cc(-c3ccco3)nc12	i	5.3%	1.8%	7.3%	i	4.0%
O=C(CCc1ccc(S(=O)(=O)N2CCOCC2)cc1)OCC(=O)c1ccccc1F	i	-1.5%	3.2%	5.4%	i	2.5%
CCOC(=O)c1sc2nc(CC(=O)OC)nc(NCCN(CC)CC)c2c1C	i	-4.3%	-10.6%	-75.8%	9.2µM*	3.1%
CCCS(=O)(=O)NC(=O)C1(C)CCCN(C(=O)COCc2ccccc2)C1 (stereo not drawn)	i	?	15.0%	9.6%	i	14.0%
CC(C)c1cccc(-c2csc(C(C)(O)c3cccc(F)c3)n2)c1 (stereo not drawn)	i	-5.4%	?	15.8µM*	i	?
Cn1cc(CNCc2ccc(OC(F)(F)F)cc2)c(-c2ccc3c(c2)OCCO3)n1	i	20.6µM*	-5.9%	-52.0%	?	?
CC(C)C(N)c1csc(NC(=O)Nc2cccc(C(F)(F)F)c2)n1 (stereo not drawn)	?	20.6µM*	23.1µM*	-98.6%	?	?
Cc1ccc2sc(N(CCCN(C)C)C(=O)c3nc4ccccc4s3)nc2c1C	?	?	20.6µM*	-136.9%	?	?
CN1CCN(/N=C/c2ccc(N(C)c3ccccc3)cc2)CC1	i	-0.9%	13.7%	-2.1%	i	-8.1%
Cc1ccccc1OCC(=O)Nc1ccccc1N1CCCCC1	?	-25.5%	?	-15.9%	14.6µM*	-9.7%
Cc1ccc2c(CSc3nncn3C)cc(=O)oc2c1C	i	3.6%	12.4%	10µM*	i	0.0%
CC(C)OCCCNC(=O)C(=O)Nc1c2c(nn1-c1ccccc1)CS(=O)(=O)C2	i	·	·	-0.8%	i	-29.6%
CCc1cccc(NC(=O)C(CC)n2nc(C)c3sc4ccccc4c3c2=O)c1 (stereo not drawn)	i	·	·	-24.5%	i	33.2%
COc1cc(Cl)c(C)cc1NC(c1ccccc1)c1nnc(-c2ccccc2Cl)o1 (stereo not drawn)	·	·	·	-35.4%	·	17.8µM*
COc1ccc(O)c(CN2CCN(C/C=C/c3ccccc3)CC2)c1	i	10.8%	?	-17.8%	14.6µM*	-7.8%
Cc1c(NS(=O)(=O)c2cccs2)cccc1-c1nc2cccnc2s1	i	?	1.8%	-10.7%	i	?
SMILES	KB-3-1 tox	HT1080-NT tox	HT1080 IDH1KD tx	HepG2 viability	KB-V1 cytotox	TGFb inhibitor
COc1ccc(N2CCn3c2nc2c3c(=O)n(CCCc3ccccc3)c(=O)n2C)c(OC)c1	?	-22.0%	-27.4%	-2.3%	9.2µM*	3.3%
Cc1ccc(NC(=O)CCl)c(C)c1	16.4µM*	?	?	-14.4%	?	14.9%
COc1ccccc1-c1nnc(NC(=O)c2ccc3c(c2)OCO3)s1	5.8µM*	-20.1%	?	3.8%	6.51µM*	5.3%
O=C(COc1ccccc1)NCC(c1ccco1)N1CCN(c2ccccc2F)CC1 (stereo not drawn)	?	-18.1%	?	-15.8%	14.6µM*	0.0%
COCCNC(=O)c1cc(Sc2ccc(F)cc2F)nc2ccccc12	·	·	·	-21.6%	·	4.9%
O=C(Nc1cccc(Cl)c1)c1cccc(Oc2ccc([N+](=O)[O-])cc2Cl)c1	i	?	?	-29.2%	?	15.8µM*
CCn1cc2nc(SCC(=O)Nc3cc(OC)cc(OC)c3)n(Cc3ccc(Cl)cc3)c(=O)c2n1	i	·	·	-3.8%	i	0.0%
CCOc1ccc(S(=O)(=O)N(CC)CC)cc1NC(=O)CSCc1c(C)noc1C	i	0.1%	-5.3%	-3.4%	7.31µM*	2.2%
CCNC(=O)C1CCCN(C(=O)c2ccc(OC)c(OC)c2)CC1 (stereo not drawn)	i	15.1%	2.4%	2.9%	i	1.9%
COc1ccc(OCc2cc(/C=N\NC(=O)c3ccccc3)ccc2OC)cc1	6.51µM*	6.51µM*	9.2µM*	3.8%	?	-25.5%
Cc1ccc(-c2csc(C(C)(O)c3cccc(F)c3)n2)cc1C (stereo not drawn)	i	?	?	-98.0%	i	?
COc1cc2nc(N3CCN(C)CC3)nc(NC3CCN(Cc4ccccc4)CC3)c2cc1OC	·	?	11.2µM*	·	·	·
OC[C@H]1O[C@@H](n2cnc3c(Nc4ccccc4)ncnc32)[C@H](O)[C@@H]1O	i	0.1%	-8.8%	-9.6%	i	-5.9%
COc1ccc(C(=O)NCC(c2ccc3c(c2)OCO3)N2CCN(c3ccccc3F)CC2)cc1 (stereo not drawn)	i	·	·	-24.0%	i	?
COc1ccc(N2CCN(CC(O)COc3ccc(C(C)C)c(C)c3)CC2)cc1 (stereo not drawn)	?	·	·	-24.2%	?	?
C=CCn1c(SCC(=O)Nc2cccc(S(N)(=O)=O)c2)nc2sc(C)c(C)c2c1=O	i	-8.1%	?	-7.8%	23.1µM*	-5.4%
